Assay outcomes from PubChem BioAssay.
This is a sample that favours compounds with a hit; in the whole collection about 2.5% have one here.
Cruzain inh Det = qHTS Assay for Promiscuous and Specific Inhibitors of Cruzain (with detergent); purified cruzain, Z-FR-AMC fluorescence, 0.01% Triton; 200,000 compounds, 0.43% hits; Cruzipain (Trypanosoma cruzi), P25779; Potency, µM, usual class: inhibitors; further: nearly all actives have a fitted effect of over 40% in size
Target sequence (P25779 123-467 limits assumed): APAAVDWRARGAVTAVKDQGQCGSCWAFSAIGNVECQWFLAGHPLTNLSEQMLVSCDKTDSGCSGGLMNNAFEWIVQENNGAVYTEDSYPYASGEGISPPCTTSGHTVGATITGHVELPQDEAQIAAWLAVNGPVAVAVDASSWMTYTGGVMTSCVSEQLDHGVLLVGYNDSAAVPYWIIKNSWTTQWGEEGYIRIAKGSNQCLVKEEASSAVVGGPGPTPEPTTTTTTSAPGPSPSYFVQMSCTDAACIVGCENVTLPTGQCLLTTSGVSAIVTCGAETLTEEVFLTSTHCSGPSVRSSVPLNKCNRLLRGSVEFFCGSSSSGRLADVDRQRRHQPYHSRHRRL
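Sodium acetate buffer (100 mM, pH 5.5) containing 5 mM DTT and 0.01% Triton X-100 hosted 1.5 nM cruzain and test compound for 15 min at room temperature. Cleavage of 2 uM Z-FR-AMC was then tracked by fluorescence.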
Cruzain noTriton = qHTS Assay for Promiscuous and Specific Inhibitors of Cruzain (without detergent). Cruzipain (Trypanosoma cruzi), P25779. purified cruzain, Z-FR-AMC fluorescence, no detergent. Potency, µM, hits mostly inhibitors. 200,000 compounds, 2.3% hits. AID 1476, 2009; further: nearly all actives have a fitted effect of over 40% in size
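Purified cruzain at 1.5 nM, pre-incubated 15 min with compound at room temperature in 100 mM sodium acetate pH 5.5, 5 mM DTT, 0.00005% Triton X-100. Reaction started with 2 uM Z-FR-AMC; AMC fluorescence increase over 60 s gives rate.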
Numbers stand for hits; n = inactive; u = inconclusive. The call rests on the fitted dose curve; in most records, active means well fitted curve in the direction sought with a large enough effect; inconclusive means small, poorly fitted or top-dose-only effect, or another doubt; inactive means no such curve, though single readings can be large; an effect the other way counts as inactive or inconclusive.

SMILES	Cruzain inh Det	Cruzain noTriton
Cc1ccc(CSc2oc(-c3ccco3)nc2S(=O)(=O)c2ccc(C)cc2)cc1	n	n
Cc1cc(OCC(=O)NCCc2nc3ccccc3[nH]2)cc(C)c1Cl	8.9µM	n
Cc1cc(C)cc(OCC(=O)NCCc2nc3ccccc3[nH]2)c1	16µM	n
COc1ccc2c(c1)c(CC(=O)Nc1c(C)cccc1C)c(C)n2C(=O)c1ccc(Cl)cc1	n	n
Cc1ccc(CCC(=O)Nc2ncc(Cc3cccc(Cl)c3Cl)s2)o1	n	13µM
Cc1ccc(-c2nc3cc(C(C)C)ccc3o2)cc1NC(=O)c1cc([N+](=O)[O-])ccc1N1CCOCC1	n	n
COc1cc(/C=C/c2ccccc2)oc(=O)c1	n	n
CCC(CC)C(=O)Nc1nc(-c2ccc3c(c2)CCN3C(=O)C2CC2)c(C)s1	n	n
Cc1nc(NC(=O)COC(=O)CCc2nc3ccccc3s2)c(Cl)cc1Cl	n	n
C[C@H]1CC2[C@@H]3CCC4=CC(=O)C=C[C@]4(C)[C@@]3(F)[C@@H](O)C[C@]2(C)[C@@]1(O)C(=O)CO (some centres not stated)	n	n
CC1CCN(S(=O)(=O)c2cc(C(=O)N3CCN(c4cccc(Cl)c4)CC3)n(C)c2)CC1	n	u
Cc1cccc(NC(=O)CNc2cc(C)ccc2C)c1	n	20µM
C=CCn1c(O)c(N=NC(=S)Nc2ccc(OC)c(Cl)c2)c2ccccc21	n	10µM
COc1ccc(-c2nc(C)c(CCNS(=O)(=O)c3cc(C)c(C)cc3C)s2)cc1	n	n
Cc1cccc(NC(=S)NC(=O)c2cc(-c3ccccc3)nc3ccccc23)c1	n	20µM
COc1ccc(CCn2c(N)c(S(=O)(=O)c3cccs3)c3nc4ccccc4nc32)cc1OC	n	n
Cc1ccc(OCCCn2c(CCNC(=O)C3CCCCC3)nc3ccccc32)c(C)c1	2.5µM	n
CCOc1ccc(CCNC(=O)NCc2noc3ccc(C)cc23)cc1	n	n
O=C(c1ccc2c(c1)N(Cc1ccc(Cl)cc1)C(=O)c1ccccc1S2=O)N1CCC(Cc2ccccc2)CC1 (configuration not stated)	n	u
CCOC(=O)c1c(-c2ccccc2)oc2ccc(OCc3cccc(Br)c3)cc12	n	10µM
O=C(Nc1ccc(F)cc1)c1ccc(COc2ccccc2)cc1	n	13µM
COC(=O)c1ccccc1NC(=O)c1ncoc1-c1ccco1	n	n
CCCc1nnc(NC(=O)c2cc3ccccc3oc2=O)s1	n	n
CN1/C(=C\C(=O)COC(=O)CNC(=O)c2ccccc2F)C(C)(C)c2ccccc21	22µM	20µM
O=C(Nc1cccc(Cl)c1N1CCCCC1)c1ccc(N2CCOCC2)c([N+](=O)[O-])c1	n	n
SMILES	Cruzain inh Det	Cruzain noTriton
Cc1cccc(NC(=O)Cn2cc(S(=O)(=O)c3ccc(F)cc3)c(=O)c3cc4c(cc32)OCO4)c1	n	u
COc1ccc(-c2cc(C(F)(F)F)nc(SCC(=O)NC(C)c3ccccc3)n2)cc1 (configuration not stated)	n	n
CCOC(=O)c1ccc(NC(=O)C2CCN(S(=O)(=O)Cc3ccccc3)CC2)cc1	n	n
Cc1cc(S(=O)(=O)C(CNC(=O)COc2ccc(Cl)cc2)c2cccs2)ccc1F (configuration not stated)	n	n
Cc1cc(Cl)ccc1OCC(=O)N[C@@H](Cc1ccccc1)c1nc2ccccc2[nH]1	n	n
Cc1c(N=C=O)cccc1N=C=O	n	n
Cc1sc2nc(CSc3cccc(C(F)(F)F)c3)[nH]c(=O)c2c1C	n	25.1µM
O=C(/C=C\NCC(=O)c1ccccc1)c1ccc2ccccc2c1	n	32µM
O=c1[nH]c(CN2CCc3ccccc32)nc2scc(-c3cccs3)c12	n	10µM
NC(=O)c1ccccc1NC(=O)Cn1nc(Cc2cccnc2)c2ccccc2c1=O	n	n
O=C(O)C1(C(=O)O)CCN(S(=O)(=O)c2ccccc2)CC1	n	n
CCc1ccc(Nc2sc(C(=O)c3ccccc3)c(N)c2S(C)(=O)=O)cc1	n	n
COC(=O)c1c(NC(=O)CS(=O)(=O)c2ccc(C)cc2)sc2c1CCCCC2	n	2.5µM
Cc1nn(-c2ccccc2)c2sc(C(=O)OCn3nnc4ccccc4c3=O)cc12	n	25µM
Cc1ccc(O)c(C(=O)c2cc(C(=O)NCc3ccccc3)c(=O)n(Cc3ccccc3)c2)c1	n	u
C=CCOC(C)=O	n	n
COc1cc2c(cc1NC(=O)c1ccncc1)oc1ccccc12	n	u
O=C(CCCCCn1c(=O)c2sccc2n(CC(=O)Nc2cc(C(F)(F)F)ccc2Cl)c1=O)NCc1ccccc1Cl	n	15.8µM
CCc1cccc(NC(=O)CSc2nc3c(c(=O)[nH]2)CCCC3)c1	n	25µM
COc1ccc(Cl)cc1NC(=O)Cn1ccn(Cc2ccc(C)cc2)c(=O)c1=O	n	u
CCCCC(=O)OCC(=O)Nc1ccc(OC(F)F)cc1	n	n
Cc1ccc2cccc(NC(=O)c3ccc(-c4ccc(Br)cc4)o3)c2n1	n	n
CCOc1ccc(Nc2sc(C(=O)c3cccc(OC)c3)c(N)c2S(=O)(=O)c2ccccc2)cc1	n	12.6µM
O=C(CN1C(=O)CC(c2ccc(F)cc2)=Nc2ccccc21)NCc1ccccc1Cl	n	n
O=[N+]([O-])c1ccccc1-c1ccc(/C=N/n2cnnc2)o1	n	n
SMILES	Cruzain inh Det	Cruzain noTriton
O=C(C1COc2ccccc2O1)N(Cc1cccnc1)c1nc2ccc(Cl)cc2s1 (configuration not stated)	n	n
COc1ccc(C2C=C(c3ccc(F)cc3)Nc3nc(-c4ccc(Cl)cc4)nn32)cc1 (configuration not stated)	n	n
CCCCn1c2ccccc2c2nnc(SCC(=O)Nc3ccc(NC(C)=O)cc3)nc21	u	20µM
COc1ccc(-c2nnc3sc(-c4ccccn4)nn23)cc1	n	n
CCOc1cc(/C=N/NC(=O)CSc2nnc(C)s2)ccc1OCc1ccccc1Cl	n	n
COc1cccc(Cn2c(=O)c(-c3cccs3)nc3cnc(OCc4ccccc4)nc32)c1	n	n
Cc1cc(C)c(-c2csc(-c3cc4ccccc4oc3=O)n2)cc1C	n	n
Cc1ccc(S(=O)(=O)Oc2ccc(N=Nc3ccc(-c4ccc(N=Nc5c(O)ccc6cc(S(=O)(=O)O)cc(S(=O)(=O)O)c56)c(C)c4)cc3C)cc2)cc1	12.6µM	u
CCc1ccc(NC(=O)c2cc3c(COC(C)=O)cnc(C)c3oc2=O)cc1	n	n
COc1ccc(OC)c(NC(=O)Cc2c(C)n(C(=O)c3ccc(Cl)cc3)c3ccc(OC)cc23)c1	n	n
CC1CN(C(=O)N2CCC(C(=O)NC3CCCCCC3)CC2)c2ccccc2O1 (configuration not stated)	n	7.94µM
O=C(O)C1=C/C(=C(/c2ccccc2)c2cc(C(=O)O)c(O)c3ccccc23)c2ccccc2C1=O	n	u
COc1cccc(CNc2ncnc3c2nnn3C)c1	n	n
COc1ccc(NC(=O)C2CCCN(c3nnc(C)c4c(C)n(-c5ccccc5)nc34)C2)cc1Cl (configuration not stated)	n	n
